The entries come from a sample that favours hits as a whole.
TTR transcr act = activators of transthyretin transcription. SH-SY5Y TTR promoter Gaussia luciferase, luminescence; 100% = recombinant luciferase protein wells. activation, % at 16.7 µM. 92,000 tested, 1.3% active. AID 1117267;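 active = activation above the mean of all tested compounds plus 3 SD, cut at about 9.5% in these data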;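 also: cells exposed to compounds for one day before reading; 0% = median of all test compound wells on the plate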
HuH7 TTR inh = HuH7 TTR transcription inhibition, counter-screen; shares compounds with TTR transcr act; HuH7 TTR promoter-Gaussia luciferase reporter, luminescence; inhibition, % at 16.7 µM; 1,100 tested, 4% active; AID 1117279;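 active = average inhibition above the solvent-only control wells' mean plus 3 SD, cut at about 15% in these data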;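 also: 0% = cells with DMSO only and 100% = cells with inhibitor control FD; inhibitors lower well luminescence so higher value means more inhibition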
TTR act confirm = confirmation of human transthyretin transcription activators; AID 1117280; 1,100 tested, under 10 active; shares compounds with TTR transcr act; activation, % at 16.7 µM; SHSY5Y TTR promoter Gaussia luciferase, luminescence; 100% = purified Lucia enzyme wells, no cells;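 active = mean activation above a set limit taken from the earlier primary screen, cut at about 11% in these data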;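 also: 0% = DMSO-treated cells and 100% = recombinant Lucia luciferase without cells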
* = called active by the depositor.

SMILES	TTR transcr act	others
O=C(NNc1nc2ccccc2o1)c1ccccc1	-1
COc1cccc(NC(=S)N(Cc2cccc(Br)c2)CC2CCC(C(=O)O)CC2)c1 (stereo not given)	1
CCOC(=O)[C@@]12CCC3=C1N(CCC3)C(=O)[C@H](CC(=O)NCc1cccs1)C2	0
COc1ccc(-c2csc3nc(-c4cccnc4)nc(N4CCC(C(N)=O)CC4)c23)cc1OC	-2
O=C1CCC[C@H]2[C@@H](Cc3ccccc3)[C@@H](O)CC[C@]23CCCN13	-2
COc1cc(C2NC(=O)NC(C)=C2C(=O)OC2CCCC(C)C2)cc(Br)c1O (stereo not given)	11*	HuH7 TTR inh=-12;TTR act confirm=-1
COC(=O)C(C[N+](=O)[O-])C1=C(O)CC(C)(C)CC1=O (stereo not given)	0
C[C@@H]1CN([C@H](C)CO)C(=O)CCCn2nncc2CO[C@H]1CN(C)C(=O)c1ccccc1	2
O=S1(=O)N[C@H](Cc2ccccc2)COc2cc(Br)ccc21	-2
COC(=O)[C@]12C[C@H](CC(=O)N3CCN(C(=O)C4CC4)CC3)C(=O)N(Cc3ccc(Cl)cc3Cl)C1=C[C@H](C(C)C)O[C@@H]2C1CC1	-2
Cc1cccc(NS(=O)(=O)c2ccc3c(c2)CCC(=O)N3)c1	2
COC(=O)[C@]12C[C@H](CC(=O)N3CCCC3)C(=O)N(Cc3ccc(Cl)cc3Cl)C1=C[C@H](C(C)C)O[C@@H]2C1CC1	-1
C#CC(CC)(CC)NC(=O)c1cc(S(=O)(=O)N2CCCCC2)ccc1N1CCOCC1	0
CC(C)C[C@H]1CNC(=S)N1C[C@H]1CCCN1C[C@H](CC(C)C)N1C[C@H](Cc2ccc(O)cc2)N(CCc2ccccc2)C1=S	-3
Cc1cccc(NC(=O)CSc2nnc(C)n2Cc2ccccc2)c1	6
CC(C)n1nnnc1C1(C)CCSCC(=O)N1Cc1cccc(C(F)(F)F)c1 (stereo not given)	3
COc1ccccc1NC(=O)CCC(=O)O	15*	HuH7 TTR inh=5;TTR act confirm=-1
CCOC(=O)N1CCN(c2cc(N(C)CCO)c([N+](=O)[O-])c3nonc23)CC1	-1
CCOC(=O)N1CCN(C(=O)C[C@H]2C[C@@]3(C(=O)OC)C(=C[C@H](COCc4ccccc4)O[C@@H]3C)N(Cc3ccccc3)C2=O)CC1	1
COc1ccc(C(=O)Nc2cccc([N+](=O)[O-])c2)cc1Br	15*	HuH7 TTR inh=8;TTR act confirm=-1
CC(C)n1nnnc1-c1cccc(Cl)c1	12*	HuH7 TTR inh=1;TTR act confirm=1
Cn1c(=O)c2c(nc(SCC(=O)c3ccc(F)cc3)n2C)n(C)c1=O	0
C[N+](C)(C)CCCNC(=O)c1ccc(/C=N/O)nc1	20*	HuH7 TTR inh=-7;TTR act confirm=1
COc1ccc(C2c3c(ccc4ccccc34)Oc3ncn4nc(CO/N=C/c5ccccc5)nc4c32)cc1 (stereo not given)	12*
CC(NC(=O)Cn1nc(C(F)(F)F)c2c1CCC2)c1ccccc1 (stereo not given)	-1
SMILES	TTR transcr act	others
O=C(Nc1ccc(F)cc1)C1CCN(C(=O)NCc2ccccc2)CC1	2
CCCC1CCC2(CC1)CCC2OC(=O)Nc1cccc(Cl)c1 (stereo not given)	2
COc1ccc2c(CCN3C(=O)c4ccccc4C3=O)c(-c3c(CCN4C(=O)c5ccccc5C4=O)c4ccccc4n3C(=O)OC(C)(C)C)[nH]c2c1	0
OCC1CCCN(C(=S)NCCc2ccccc2)C1 (stereo not given)	2
Cc1ccc(C#N)c(SCCN2CCCCC2)n1	-1
C[C@@H]1CCN(C2CC2)S(=O)(=O)c2ccc(N3CCC[C@H]3C)cc2O1	0
C=CCN(C(=O)[C@@H](C)[C@@H](O)c1ccc2ccccc2c1)c1ccccc1	-1
O=C1CCC[C@H]2CC3(CC[C@]24CCCN14)OCCO3	0
COc1ccc(OC)c(CNS(=O)(=O)c2ccccc2Br)c1	2
CC(=O)c1csc(Nc2ccccc2Cl)n1	12*	HuH7 TTR inh=-13;TTR act confirm=0
COc1ccc(NC(=O)CCc2c(C)nn(-c3ccc(N4CCOCC4)nn3)c2C)cc1	12*	HuH7 TTR inh=-6;TTR act confirm=1
CC1CCCC(C)N1C(=O)COC(=O)c1ccc[nH]c1=O (stereo not given)	-2
O=C(N[C@@H](Cc1ccccc1)C(=O)N1CCC2CCN(S(=O)(=O)c3ccccc3)CC21)[C@@H]1CCCN1 (stereo not given in full)	0
COc1cc(F)ccc1Oc1cccc2c1S(=O)(=O)N([C@H](C)c1ccccc1)C[C@@H](COCc1ccccc1)O2	2
CN(C)c1ccc(C(=O)NC2CCCCN(Cc3ccc(Cl)cc3)C2=O)cc1 (stereo not given)	0
COc1ccc(CCN=C(N)NS(=O)(=O)c2ccc(C)c(C)c2)cc1OC	1
C/C(=N/NC(=O)Cc1c(C)[nH][nH]c1=O)c1ccc(O)cc1	0
COc1ccc(/C=N/n2c(-c3n[nH]c4c3CCC4)n[nH]c2=S)c(OC)c1OC	5
CCOC(=O)CC[C@H](NC(=O)[C@@H]1CC=C[C@@H]2CCN(Cc3ccc(Cl)cc3)C(=O)[C@@H]21)C(=O)OCC	1
CCOc1ccc(C(NC(=O)/C=C/c2ccco2)c2ccc(OC)c(OC)c2)cc1 (stereo not given)	0
COc1ccc(NC(=O)CCNC(=O)c2ccccc2)cc1S(N)(=O)=O	31*	HuH7 TTR inh=-12;TTR act confirm=0
COc1ccc(C(CC(=O)O)NC(=O)c2cc3cc(Br)ccc3oc2=O)cc1OC (stereo not given)	-2
O=C(NCCc1ccccc1)c1c(O)c2ccccc2[nH]c1=O	2
O=C(NNC(=O)c1cccc(Br)c1)C(=O)N1CCCCC1	9.9*	HuH7 TTR inh=-13;TTR act confirm=0
O=C1CCN(Cc2ccccc2)C=C1c1ccc2ccccc2c1	10*	HuH7 TTR inh=-15;TTR act confirm=-1
SMILES	TTR transcr act	others
CCCCN1CCS(=O)(=O)N(Cc2ccc(Cl)cc2)C(C(=O)OC)C1 (stereo not given)	3
Nc1nc(-c2ccccc2)cn1/N=C/c1ccccc1	1
CCCC(=O)OCC(=O)Nc1ccccc1C#N	2
CCOC(=O)CC1C(=O)NCCN1C(=O)Nc1ccccc1 (stereo not given)	18*	HuH7 TTR inh=-5;TTR act confirm=-1
Cc1ccc([C@H]2C[C@]34CN(Cc5ccccc5)S(=O)(=O)[C@H]3C[C@H]2O4)cc1	0
COc1ccc(-c2nc3ccccc3c(=O)n2Cc2ccccc2)cc1COc1ccc(NC(C)=O)cc1	3
Cc1ccccc1CN1C(=O)C(O)(CC(=O)c2ccncc2)c2ccccc21 (stereo not given)	-3
N#Cc1cccc(Cn2ccc3ccc(-c4ccc5ccn(Cc6ccccc6)c5c4)cc32)c1	-1
COC(=O)c1ccc(NC(=O)C[n+]2ccccc2)cc1	10*	HuH7 TTR inh=-13;TTR act confirm=2
COc1cc(/C(C)=N/NC(=O)Cc2c(C)[nH][nH]c2=O)ccc1O	14*	HuH7 TTR inh=-5;TTR act confirm=0
Cc1cccc(C)c1NC(=O)CNC(=O)C1CCCN(C(=O)c2ccc(Cl)cc2)C1 (stereo not given)	26*	HuH7 TTR inh=-7;TTR act confirm=-1
CC(C)CN1C(=O)N2CCc3ccccc3C2CS1(=O)=O (stereo not given)	-1
NNC(=O)c1nn(-c2ccc(Cl)cc2)cc1O	4
COc1cccc(OCCn2cccc2/C=C2/C(=N)N3OC(C)=CC3=NC2=O)c1	2
CCCC1CCC2(CC1)CCC2OC(=O)Nc1cc(C)cc(C)c1 (stereo not given)	3
COCCSc1ccccc1C(=O)N1CCN(c2ccccc2)CC1	0

From PubChem BioAssay
